Results from PubChem BioAssay (NCATS).
For part of these data: Potency and affinity values are given separately. Activity calls are given as the source filed them. No rule for the calls is given here. Peptide text beside a SMILES is read from it.

Legend:
[1] = Ebola virus entry assay, green fluorescence channel
[2] = Ebola virus entry assay, blue channel fluorescence
[3] = Ebola virus entry assay, ratio channel
[4] = Ebola virus entry assay, green channel fluorescence
[5] = Ebola virus entry assay, reporter ratio channel; Channel type: primary
[6] = Ebola virus entry assay, blue channel (ratio component)
For efficacy in this document: 0% is about no effect.

CC1(C)[C@@H](OC(=O)CCC(=O)O)CC[C@]2(C)[C@H]3C(=O)C=C4[C@@H]5C[C@@](C)(C(=O)O)CC[C@]5(C)CC[C@@]4(C)[C@]3(C)CC[C@@H]12
inactive: efficacy [1] 12.7% | outcome [2] | outcome [3] | outcome [4] | outcome [5] | outcome [6]

Oc1c(I)cc(Cl)c2cccnc12
inactive: efficacy [1] 46.4% | outcome [2] | outcome [3] | outcome [4] | outcome [5] | outcome [6]

CSc1ccc(C(=O)c2[nH]c(=O)[nH]c2C)cc1
inactive: efficacy [1] 19.8% | outcome [2] | outcome [3] | outcome [4] | outcome [5] | outcome [6]

Brc1c(NC2=NCCN2)ccc2nccnc12
inactive: efficacy [1] -28.5% | outcome [2] | outcome [3] | outcome [4] | outcome [5] | outcome [6]

N[C@H](Cc1c[nH]c2ccccc12)C(=O)O
inactive: efficacy [1] 29.9% | outcome [2] | outcome [3] | outcome [4] | outcome [5] | outcome [6]

O=c1[nH]c(=O)n([C@H]2C[C@H](O)[C@@H](CO)O2)cc1C(F)(F)F
inactive: efficacy [1] 18.2% | outcome [2] | outcome [3] | outcome [4] | outcome [5] | outcome [6]

CCOc1ccc(NC(C)=O)cc1
inactive: efficacy [1] -22.6% | outcome [2] | outcome [3] | outcome [4] | outcome [5] | outcome [6]

CC(C)=CCC/C(C)=C/CC/C(C)=C/C(=O)OCC(=O)[C@@]1(O)CC[C@H]2[C@@H]3CCC4=CC(=O)C=C[C@]4(C)[C@H]3[C@@H](O)C[C@@]21C
inactive: efficacy [1] 14.4% | outcome [2] | outcome [3] | outcome [4] | outcome [5] | outcome [6]

COc1cc(O)c(C(=O)c2ccccc2)cc1S(=O)(=O)O
inactive: efficacy [1] 11.7% | outcome [2] | outcome [3] | outcome [4] | outcome [5] | outcome [6]

Cc1ccc(Nc2c(F)cccc2Cl)c(CC(=O)O)c1
inactive: efficacy [1] -7.19% | outcome [2] | outcome [3] | outcome [4] | outcome [5] | outcome [6]

C/C=C/c1ccc(O)c(OC)c1
inactive: efficacy [1] 19% | outcome [2] | outcome [3] | outcome [4] | outcome [5] | outcome [6]

Clc1ccccc1-c1nc(-c2ccncc2)no1
inactive: efficacy [1] -9.78% | outcome [2] | outcome [3] | outcome [4] | outcome [5] | outcome [6]

O=C(NCCc1c[nH]c2ccccc12)c1cccnc1
inactive: efficacy [1] 15.6% | outcome [2] | outcome [3] | outcome [4] | outcome [5] | outcome [6]

CCCCCCCC/C=C\CCCCCCCCN
inactive: efficacy [1] 12.8% | outcome [2] | outcome [3] | outcome [4] | outcome [5] | outcome [6]

Cc1ccc2nc(N)[nH]c(=O)c2c1Sc1ccncc1
inactive: efficacy [1] 17.5% | outcome [2] | outcome [3] | outcome [4] | outcome [5] | outcome [6]

COc1cc2[nH]c(=O)[nH]c(=O)c2cc1OC
inactive: efficacy [1] 23.8% | outcome [2] | outcome [3] | outcome [4] | outcome [5] | outcome [6]

CCOC(=O)C(C#N)=C(c1ccccc1)c1ccccc1
inactive: efficacy [1] 19.4% | outcome [2] | outcome [3] | outcome [4] | outcome [5] | outcome [6]

O=C1C(CCS(=O)c2ccccc2)C(=O)N(c2ccccc2)N1c1ccccc1 (stereo unspecified)
inactive: efficacy [1] 28.5% | outcome [2] | outcome [3] | outcome [4] | outcome [5] | outcome [6]

CC(C)c1cc2c(cc1S(=O)(=O)O)[C@@]1(C)CCC[C@@](C)(C(=O)O)[C@@H]1CC2
inactive: efficacy [1] -15.6% | outcome [2] | outcome [3] | outcome [4] | outcome [5] | outcome [6]

OCC(O)CS (stereo unspecified)
inactive: efficacy [1] -11.9% | outcome [2] | outcome [3] | outcome [4] | outcome [5] | outcome [6]

CC1(C)O[C@@H]2C[C@H]3[C@@H]4C[C@H](F)C5=CC(=O)CC[C@]5(C)[C@H]4[C@@H](O)C[C@]3(C)[C@]2(C(=O)CO)O1
inactive: efficacy [1] 23.9% | outcome [2] | outcome [3] | outcome [4] | outcome [5] | outcome [6]

COC(=O)C1=C(C)NC(COC(N)=O)=C(C(=O)OC(C)C)C1c1cccc(Cl)c1Cl (stereo unspecified)
inactive: efficacy [1] 27.1% | outcome [2] | outcome [4] | outcome [6]
active: AC50 [3] 22.4 µM | AC50 [5] 22.4 µM

CC(C)[C@@H]1CC[C@@H](C)CC1=O
inactive: efficacy [1] -22.8% | outcome [2] | outcome [3] | outcome [4] | outcome [5] | outcome [6]

CCOCC(O)COc1ccc(NC(=O)CC[S+](C)C)cc1 (stereo unspecified)
inactive: efficacy [1] -21.6% | outcome [2] | outcome [3] | outcome [4] | outcome [5] | outcome [6]

CC(=O)Nc1ccc(OCCOCCOc2ccc(NC(C)=O)cc2)cc1
inactive: efficacy [1] 20.2% | outcome [2] | outcome [3] | outcome [4] | outcome [5] | outcome [6]

NC(N)=NCCC[C@H](N)C(=O)O
inactive: efficacy [1] -16.3% | outcome [2] | outcome [3] | outcome [4] | outcome [5] | outcome [6]

O=C(O)C(Cc1cc(I)c(O)c(I)c1)c1ccccc1 (stereo unspecified)
inactive: efficacy [1] -25.4% | outcome [2] | outcome [3] | outcome [4] | outcome [5] | outcome [6]

CC(=O)Nc1cccc(O)c1
inactive: efficacy [1] 28% | outcome [2] | outcome [3] | outcome [4] | outcome [5] | outcome [6]

O=C(O)CCC(=O)OC[C@@H](NC(=O)C(Cl)Cl)[C@H](O)c1ccc([N+](=O)[O-])cc1
inactive: efficacy [1] 19.1% | outcome [2] | outcome [3] | outcome [4] | outcome [5] | outcome [6]

O=C1Nc2ccccc2C1(c1ccc(O)cc1)c1ccc(O)cc1
inactive: efficacy [1] -14% | outcome [2] | outcome [3] | outcome [4] | outcome [5] | outcome [6]

CC(=O)N(CC(O)CN(C(C)=O)c1c(I)c(C(=O)NCC(O)CO)c(I)c(C(=O)NCC(O)CO)c1I)c1c(I)c(C(=O)NCC(O)CO)c(I)c(C(=O)NCC(O)CO)c1I (stereo unspecified)
inactive: efficacy [1] -12.3% | outcome [2] | outcome [3] | outcome [4] | outcome [5] | outcome [6]

O=C(O)C(=O)Nc1cccc(-c2nn[nH]n2)c1
inactive: efficacy [1] 14.4% | outcome [2] | outcome [3] | outcome [4] | outcome [5] | outcome [6]

CCCCOC(=O)CCCCCCCCC(=O)OCCCC
inactive: efficacy [1] -13.9% | outcome [2] | outcome [3] | outcome [4] | outcome [5] | outcome [6]

O=C1CC2(CCCC2)CC(=O)N1CCCCN1CCN(c2ncccn2)CC1
inactive: efficacy [1] 11.1% | outcome [2] | outcome [4] | outcome [6]
active: AC50 [3] 22.4 µM | AC50 [5] 22.4 µM

O=C(O)CCc1nc(-c2ccccc2)c(-c2ccccc2)o1
inactive: efficacy [1] 18.2% | outcome [2] | outcome [3] | outcome [4] | outcome [5] | outcome [6]

O=C(O)Cn1c(C(=O)Nc2nc(-c3ccccc3Cl)cs2)cc2ccccc21
inactive: efficacy [1] -23.1% | outcome [2] | outcome [3] | outcome [4] | outcome [5] | outcome [6]

O=C(CCN1CCN(CCO)CC1)N1c2ccccc2Sc2ccc(C(F)(F)F)cc21
inactive: efficacy [1] 14.8% | outcome [2] | outcome [3] | outcome [4] | outcome [5] | outcome [6]

CCN(CC)C(=O)N1CCN(C)CC1
inactive: efficacy [1] -16.8% | outcome [2] | outcome [3] | outcome [4] | outcome [5] | outcome [6]

O=C(O)CCNC(=O)c1ccccc1
inactive: efficacy [1] -15.3% | outcome [2] | outcome [3] | outcome [4] | outcome [5] | outcome [6]

CC(=O)N[C@@H](CO)C(=O)N[C@@H](CC(=O)O)C(=O)N[C@@H](CCCCN)C(=O)N1CCC[C@H]1C(=O)O (Ac-SDKP-OH)
inactive: efficacy [1] 17.5% | outcome [2] | outcome [3] | outcome [4] | outcome [5] | outcome [6]

CCn1ccnc1CC1COc2ccccc2O1 (stereo unspecified)
inactive: efficacy [1] -17.5% | outcome [2] | outcome [3] | outcome [4] | outcome [5] | outcome [6]

OC(CN1CCC(Cc2ccc(F)cc2)CC1)c1ccc(Cl)cc1 (stereo unspecified)
inactive: efficacy [1] -10% | outcome [2] | outcome [3] | outcome [4] | outcome [5] | outcome [6]

CCOc1c(N2CCOCC2)cnn(C)c1=O
inactive: efficacy [1] -16.1% | outcome [2] | outcome [3] | outcome [4] | outcome [5] | outcome [6]

O=C(O)C1CCC1
inactive: efficacy [1] -19% | outcome [2] | outcome [3] | outcome [4] | outcome [5] | outcome [6]

C/C=C/C(=O)N(CC)c1ccccc1C
inactive: efficacy [1] 23.4% | outcome [2] | outcome [3] | outcome [4] | outcome [5] | outcome [6]

CCOC(=O)c1ccc(NC(=O)CN2CCCCC2)cc1
inactive: efficacy [1] -17.3% | outcome [2] | outcome [3] | outcome [4] | outcome [5] | outcome [6]

Cc1cccc(C)c1NC(=O)CN1CCCC1
inactive: efficacy [1] 18.6% | outcome [2] | outcome [3] | outcome [4] | outcome [5] | outcome [6]

Cc1nnc(C(=O)NC(C)(C)c2nc(C(=O)NCc3ccc(F)cc3)c(O)c(=O)n2C)o1
inactive: efficacy [1] -16.5% | outcome [2] | outcome [3] | outcome [4] | outcome [5] | outcome [6]

NC(=O)NNc1ccccc1
inactive: efficacy [1] -21.6% | outcome [2] | outcome [3] | outcome [4] | outcome [5] | outcome [6]

O=C(CCCCCCCCC#CI)Oc1ccccc1
inactive: efficacy [1] -20.5% | outcome [2] | outcome [3] | outcome [4] | outcome [5] | outcome [6]

CC(C(=O)O)c1ccc2c(c1)Cc1cccnc1O2 (stereo unspecified)
inactive: efficacy [1] -16.5% | outcome [2] | outcome [3] | outcome [4] | outcome [5] | outcome [6]

O=S(=O)(O)NC1CCCCC1
inactive: efficacy [1] 14.2% | outcome [2] | outcome [3] | outcome [4] | outcome [5] | outcome [6]

COc1ccc2c(c1)C(=O)N(CCc1ccc(S(=O)(=O)NC(=O)NC3CCCCC3)cc1)C(=O)C2(C)C
inactive: efficacy [1] -16.1% | outcome [2] | outcome [3] | outcome [4] | outcome [5] | outcome [6]

Cc1c(Cn2ccnc2)c2ccccc2n1CCC(=O)O
inactive: efficacy [1] 14% | outcome [2] | outcome [3] | outcome [4] | outcome [5] | outcome [6]

c1ccc([C@H]2CN3CCSC3=N2)cc1
inactive: efficacy [1] -38.1% | outcome [2] | outcome [3] | outcome [4] | outcome [5] | outcome [6]

C[N+](C)(C)CC[N+]1(C)Cc2c(Cl)c(Cl)c(Cl)c(Cl)c2C1
inactive: efficacy [1] 13.2% | outcome [2] | outcome [3] | outcome [4] | outcome [5] | outcome [6]
